Experimental data from PubChem BioAssay AID686978 (National Center for Advancing Translational Sciences (NCATS), 2013).
About 64,000 (15%) of roughly 420,000 compounds were called active. Roughly 27% stayed inconclusive and do not appear here. Not all results are given here. Unmarked numbers belong to inactive results. The call rests on the fitted dose curve; in most records, active means well fitted inhibition curve with a large enough effect; inconclusive means small, poorly fitted or top-dose-only effect; inactive means flat fitted curve, though single readings scatter.

assay: qHTS for Inhibitors of human tyrosyl-DNA phosphodiesterase 1 (TDP1): qHTS in cells in absence of CPT; conditions: DT40 Tdp1-/- hTDP1 cells, no CPT, ATP luminescence, 48 h; activity change, negative = growth inhibition: at 46.2 µM (top of the series); further: nearly all actives have a fitted effect of over 55% in size
Method in brief: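 Stably hTDP1-transfected Tdp1-null chicken DT40 cells were treated with library compounds minus camptothecin and grown for at least 48 hr at 37 °C, after which cellular ATP was quantified by luminescence.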
On the % scale 0 is the no-effect control and ±100 the full control effect; potency means the concentration at half of the fitted maximal effect.

SMILES	activity change, negative = growth inhibition [%]	Potency
CN(C)N=Nc1ccc2nc[nH]c2c1	-13.4	–
COc1ccc(NC(=O)CC2C(=O)NC3CCCCC3N2C(=O)c2ccc(F)cc2)cc1 (configuration not stated)	-19.5	–
O=C(NCCN1CCOCC1)Nc1cccc(Cl)c1	2.52	–
Cc1ccc2[nH]c(=O)c(COC(=O)c3ccccn3)cc2c1	-0.351	–
COC(=O)[C@]1(S(=O)(=O)c2ccccc2)C[C@@H]2ON=C(c3ccc(OC)cc3)[C@@H]2C1	-18.7	–
O=C(COC(=O)c1cccs1)NCc1cccs1	-4.99	–
CCOC(=O)c1ccccc1C(=O)N1CCOCCOCCOCC1	-14.8	–
CN1C(=O)c2ccc(NC(=O)C3CCCCC3)cc2C1=O	3.08	–
O=[N+]([O-])c1cccc(C=NN=Cc2ccccc2O)c1	-0.122	–
CCOC(=O)c1ccccc1NC(=O)c1nn(-c2ccc(OC)c(Cl)c2)c(=O)c2c1c1ccccc1n2C	-5.84	–
O=C(Nc1ccn(Cc2ccc(F)cc2)n1)c1ccncc1	–	11.6 µM (active)
COc1ccccc1CNC(=O)C1CCN(c2nc3ccccc3o2)CC1	-11	–
Cc1ccc(S(=O)(=O)NC(=O)c2cccc(C)c2)cc1	0.889	–
CCCCCC1CCC(c2nnc(SCC(C)=O)o2)CC1 (configuration not stated)	-4.37	–
COc1ccc(NC(=O)C2(C)Cc3c(-c4ccc(C(N)=O)cc4)ccnc3O2)cc1 (configuration not stated)	-13.6	–
CCc1nnc(SCc2cccc(F)c2)nc1CC	-0.858	–
CC(C)CN1C(=O)CN(S(C)(=O)=O)CC1(C)C(=O)NCc1ccccc1 (configuration not stated)	8.49	–
CCc1ccc(NC(=O)COC(=O)c2cccs2)cc1	-20.9	–
COc1ccc(Nc2ncc3c(n2)CCN(C(=O)OC(C)(C)C)C3)cc1	–	20.6 µM (active)
CC(=NNC(N)=O)C1CC2CCC1CC2 (configuration not stated)	-5.2	–
CCCNC(=O)c1ccc(N2CCC3(CC2)CC(c2ccc(Cl)cc2)=NO3)c([N+](=O)[O-])c1	–	20.6 µM (active)
O=S1(=O)CC(N2CCN(Cc3ccccc3F)CC2)CN1Cc1cn(Cc2cccc(C(F)(F)F)c2)nn1 (configuration not stated)	–	16.4 µM (active)
O=C(COC(=O)C1CC2CCCC(C1)C2=O)NC(=O)c1ccccc1 (configuration not stated)	-1.16	–
CN1OC[C@@H]2CN(C(=O)c3cccc4ccccc34)[C@H](c3ccc(N4CCCCC4)cc3)C[C@@H]21	0.0679	–
O=C(Nc1cccc(Cl)c1)OCc1ccccn1	3.36	–
COc1cc(C(=O)Nc2nccs2)cc(OC)c1OC	-26.6	–

SMILES	activity change, negative = growth inhibition [%]	Potency
O=C(NCc1ccccn1)[C@@H]1CCCN1C(=O)[C@@H]1CCCN1C(=O)c1ccccc1	-6.12	–
COc1ccc(Br)cc1/C=N/Nc1ccc(Cl)c(C(=O)O)c1	-11.1	–
C=CCO/N=C/C1=C(O)C(C(=O)OC)C(C)(C)CC1=O (configuration not stated)	10.2	–
CNc1ccc(NC(C)=O)cc1[N+](=O)[O-]	-0.228	–
O=C(CSc1nnc(CNC(=O)c2ccccc2)n1-c1ccc(F)cc1)Nc1ccccc1F	-10.5	–
c1ccc2c(c1)nnn2-c1ccncc1	–	5.17 µM (active)
CCOC(=O)N1CCN(S(=O)(=O)c2ccc3c(c2)C(C)C(=O)N3)CC1 (configuration not stated)	0.632	–
CCOc1cc(CN2CCCC(CO)(Cc3ccc(F)cc3F)C2)ccc1OC (configuration not stated)	-19.8	–
COc1ccc(C2NC(=O)C(=O)/C2=C(\O)c2ccc(Cl)cc2)cc1OC (configuration not stated)	-6.54	–
O=C(CCc1ccccc1)Nc1cccc(-c2nnc(-c3ccco3)o2)c1	–	16.4 µM (active)
COc1cccc(CNC(=O)C2CCN(S(=O)(=O)c3cccc4cccnc34)CC2)c1	-14.2	–
CC(C)NC(=O)C(=O)NCCCOC(C)C	-0.626	–
Cn1ncc2c(N3CCCCC3)nc(NCCCO)nc21	-1.11	–
CC(=O)c1ccccc1OCc1ccc(C(=O)c2ccccc2)cc1	–	16.4 µM (active)
Nc1nnnn1CC(=O)N/N=C/c1ccc(-c2cccc(Cl)c2)o1	-20.2	–
O=C(CCN1CCCCC1)Nc1ccc(F)c(F)c1	-19.5	–
COc1ccc(-c2cc(NC=O)c3ncc(-c4ccccc4)n3c2)cc1OC	–	8.2 µM (active)
COc1ccccc1C(=O)COC(=O)CSCC(=O)Nc1cc(C)on1	1.01	–
COc1ccc(/C=N/NC(=O)c2ccccc2)cc1OS(=O)(=O)c1ccccc1	–	13 µM (active)
CC(C)C[C@@H]1COc2cc(N3CCC[C@@H]3CO)ccc2S(=O)(=O)N1	5.3	–
COc1cc(C(=O)N(Cc2ccc(N(C)C)cc2)C2CCS(=O)(=O)C2)cc(OC)c1OC (configuration not stated)	-20.2	–
Cc1c(C(=O)NCc2ccccc2Br)oc2ccc3c(c12)C(=O)CC(C)(C)O3	–	16.4 µM (active)
CCc1c(C)nc(N)n2c(SCC(=O)NC3CCCCC3)nnc12	-6.99	–
CCC(=O)N1CCc2cc(Br)cc(S(=O)(=O)CCC(=O)NCc3ccccc3OC)c21	-6.88	–
Cc1ccc(-c2nc3c(cnn3-c3ccccc3)c(=O)o2)cc1	-13.9	–
Cc1cccc2cc(CN(Cc3cccs3)C(c3nnnn3C3CCCC3)C(C)C)c(=O)[nH]c12 (configuration not stated)	-20.3	–
